Experimental data as given in PubChem BioAssay (NCATS).
Inconclusive results are not listed. Calls of active or inactive are those of the source. Calls follow the shape of the dose curve; as a rule, active = well fitted inhibition curve with a large enough effect; inconclusive = small, poorly fitted or top-dose-only effect, or effect the other way; inactive = flat fitted curve, though single readings scatter.

What follows are compounds tested against ATP-dependent 6-phosphofructokinase (Trypanosoma brucei brucei) (UniProt O15648) (assay: qHTS Assay to Find Inhibitors of T. brucei phosphofructokinase: hit validation (AID 492961;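 as to activity change, negative = inhibition: luminescence reports ADP formed as PFK phosphorylates fructose-6-phosphate with ATP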)). Conditions: T. brucei PFK, ADP-Glo luminescence; series mostly up to 51.4 µM; activity change, negative = inhibition: at the top concentration.
Summary of the method: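 Inhibition of parasite PFK is measured as reduced ADP formation, quantified via luciferase after ATP depletion. Assay used 0.1 mM ATP, 0.5 mM F6P, 1.25 nM enzyme, 45 min incubation.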
% is scaled to controls: 0 for no effect and ±100 for the full control effect; potency is read from the fitted curve at half-maximal effect.

ATP-dependent 6-phosphofructokinase (Trypanosoma brucei brucei), sequence (O15648 whole entry, looked up): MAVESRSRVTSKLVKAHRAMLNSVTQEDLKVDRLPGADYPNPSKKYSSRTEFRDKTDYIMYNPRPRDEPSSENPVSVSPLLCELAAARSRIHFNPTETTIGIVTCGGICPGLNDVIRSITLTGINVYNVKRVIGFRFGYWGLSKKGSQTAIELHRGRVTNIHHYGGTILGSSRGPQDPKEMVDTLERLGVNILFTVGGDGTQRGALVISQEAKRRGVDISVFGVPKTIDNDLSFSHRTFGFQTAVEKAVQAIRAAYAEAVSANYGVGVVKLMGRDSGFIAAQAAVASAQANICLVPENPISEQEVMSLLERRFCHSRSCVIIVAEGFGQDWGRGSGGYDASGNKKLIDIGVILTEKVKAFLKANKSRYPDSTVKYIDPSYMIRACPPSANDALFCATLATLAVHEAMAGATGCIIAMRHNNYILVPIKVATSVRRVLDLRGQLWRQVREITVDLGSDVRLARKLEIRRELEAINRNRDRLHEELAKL

Structure (SMILES)	activity change, negative = inhibition	Potency
O=C(CCCN1CCC(n2c(=O)[nH]c3ccccc32)CC1)c1ccc(F)cc1	2.61% [at 24.3 µM] (inactive)	–
OC(c1ccccc1)(c1ccccc1)C1CCNCC1	-4.59% [at 24.3 µM] (inactive)	–
CCNC(=O)NCc1cccc(Cl)c1	–	15.8 µM (active)
Oc1c(Br)cc(Br)cc1Br	12% (inactive)	–
CC(Cc1ccccc1)NCc1ccccc1Cl (configuration not stated)	-4.69% (inactive)	–
COc1ccc(CN2CCNCC2)c(OC)c1OC	-0.334% [at 24.3 µM] (inactive)	–
Oc1ccc2[nH]cc(CCCCN3CC=C(c4ccccc4)CC3)c2c1	-2.05% (inactive)	–
COP(=S)(OC)Oc1ccc(Sc2ccc(OP(=S)(OC)OC)cc2)cc1	-6.48% (inactive)	–
OC(O)C(Cl)(Cl)Cl	-0.44% (inactive)	–
Clc1ccc(CO/N=C(\Cn2ccnc2)c2ccc(Cl)cc2Cl)c(Cl)c1	17.6% (inactive)	–
C[C@]12Cc3nonc3C[C@@H]1CC[C@@H]1[C@@H]2CC[C@@]2(C)[C@H]1CC[C@]2(C)O	-1.22% (inactive)	–
CN1C[C@@H](NS(=O)(=O)N(C)C)C[C@@H]2c3cccc4c3c(cn4C)C[C@H]21	6.52% (inactive)	–
